From PubChem BioAssay AID488969 (Vanderbilt High Throughput Screening Facility, 2010)
In all, about 110,000 compounds were measured (“z-score”: median about -0.1, highest 2% from about 2 on). Shown is part of a subset that was picked to be rich in the highest values. Activity calls are given as the source filed them.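 How the source made its calls: active means z-score in the third read window above 3 or below -3; inactive means the rest.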

biological target: Metabotropic glutamate receptor 8 (Rattus norvegicus) (UniProt P70579); test: mGluR8 Gi/Go-coupled signaling modulation – cell-based, rat, thallium flux, HTS, primary screen (AID 488969); details: HEK293 rat mGluR8, GIRK (G protein-gated inwardly rectifying potassium channel) thallium flux, FluoZin2; at 10 µM; stronger effect = higher value; submaximal glutamate (EC20) added with thallium
Sequence (P70579 whole entry, looked up): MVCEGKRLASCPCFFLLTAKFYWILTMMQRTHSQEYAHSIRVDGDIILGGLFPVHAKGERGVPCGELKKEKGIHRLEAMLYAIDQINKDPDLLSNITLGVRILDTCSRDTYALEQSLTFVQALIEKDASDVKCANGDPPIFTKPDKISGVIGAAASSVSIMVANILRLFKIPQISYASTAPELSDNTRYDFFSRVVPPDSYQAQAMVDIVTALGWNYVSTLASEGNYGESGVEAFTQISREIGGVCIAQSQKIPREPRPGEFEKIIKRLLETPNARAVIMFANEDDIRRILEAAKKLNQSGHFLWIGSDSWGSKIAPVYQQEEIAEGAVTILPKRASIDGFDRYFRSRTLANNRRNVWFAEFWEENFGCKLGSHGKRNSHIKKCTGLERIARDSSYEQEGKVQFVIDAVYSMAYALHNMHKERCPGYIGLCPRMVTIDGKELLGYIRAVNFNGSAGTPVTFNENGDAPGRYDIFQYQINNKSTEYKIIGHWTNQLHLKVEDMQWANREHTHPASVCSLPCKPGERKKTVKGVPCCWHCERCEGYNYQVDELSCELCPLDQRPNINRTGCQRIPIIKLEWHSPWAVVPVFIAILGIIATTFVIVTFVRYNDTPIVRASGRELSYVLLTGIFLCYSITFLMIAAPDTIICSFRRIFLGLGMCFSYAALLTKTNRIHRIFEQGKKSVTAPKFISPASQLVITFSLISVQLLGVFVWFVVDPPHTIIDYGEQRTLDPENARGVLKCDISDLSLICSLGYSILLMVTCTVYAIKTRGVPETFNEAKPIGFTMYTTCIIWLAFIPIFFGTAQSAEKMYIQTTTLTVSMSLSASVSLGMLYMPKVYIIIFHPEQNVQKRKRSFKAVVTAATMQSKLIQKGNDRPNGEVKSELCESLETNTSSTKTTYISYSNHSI

Row | SMILES | z-score
1 | CC(C)CCn1c(C(C)O)nc2ccccc21 (stereo unspecified) | -0.257
2 | CCOc1ccc(N(CC(=O)N2CC=C(c3ccccc3)CC2)S(=O)(=O)c2c(C)noc2C)cc1 | -0.285
3 | CCN(CC)S(=O)(=O)c1ccc2c(c1)nc(CCC(=O)Nc1cccc(C(F)(F)F)c1)n2CC | -0.277
4 | O=[N+]([O-])c1ccc(N2CCN(S(=O)(=O)c3ccc(Cl)cc3)CC2)cc1NCC1CCCO1 (stereo unspecified) | -0.211
5 | O=C(Nc1cc(Cl)ccc1Oc1ccccc1)c1ccc(F)cc1 | -0.256
6 | Cc1cccc(C)c1OCC(=O)NCc1nnc(SCC(=O)NC2CCCCC2C)n1C (stereo unspecified) | -0.0497
7 | COc1ccc(-c2nc3ccccn3c2NCc2ccc3c(c2)OCO3)cc1 | -1.02
8 | COc1cc(Cl)cc2c1Sc1ccccc1/C2=C/CCN(C)C | 3.63 (active)
9 | O=C(COc1ccc(Cl)cc1Cl)OCC(=O)N1CCCc2ccccc21 | -0.0629
10 | CCCOC(=O)C1[C@H]2C(=O)N(C(C)c3ccc(OC)cc3)C[C@]23C=C[C@H]1O3 (stereo partly specified) | 0.656
11 | O=C(CCN1C(=O)c2ccccc2C1=O)Nc1ccc(-c2nc3ccccc3o2)cc1 | -0.0516
12 | Cc1c(C(=O)NCc2cccnc2)oc2ccc(S(=O)(=O)N3CCCCC3)cc12 | 1.3
13 | COc1ccc2[nH]c(=O)c(CN(C(=O)c3ccccn3)c3ccccc3)cc2c1 | -0.101
14 | CCCCSCCCNC(=O)Nc1cccc(OC)c1 | -0.211
15 | Cc1ccc(S(=O)(=O)N2CCCCC2)cc1NC(=O)COC(=O)C1CC2C=CC1C2 (stereo unspecified) | 2.38
16 | Cc1nc2sccn2c(=O)c1Cl | 0.324
17 | CC(=O)Nc1cc2c(cc1NC(=O)Cn1nc(-c3ccccc3F)ccc1=O)OCCO2 | -0.0689
18 | O=C(CSc1n[nH]c(-c2cccnc2)n1)Nc1ccccc1 | -0.272
19 | COc1cccc(-c2nnc(Nc3nc4c(F)cccc4s3)o2)c1 | 17.4 (active)

Row | SMILES | z-score
20 | Cn1cccc1Cc1nnc(SCC(=O)N2CCOCC2)n1-c1ccc(F)cc1 | -0.171
21 | OCCNc1ncnc2c1ncn2Cc1ccccc1 | -0.662
22 | S=C(Nc1ccc(Cl)cc1)N1CCCCC1 | -0.262
23 | CCOC(=O)N1CCN(C(=O)C2CC(c3cc(OC)ccc3OC)=NO2)CC1 (stereo unspecified) | -0.594
24 | O=C1CCC([N+](=O)[O-])C(c2ccc(Cl)cc2Cl)N1 (stereo unspecified) | -0.219
25 | CC1(C)CC(c2nc(-c3ccc(Cl)cc3)cs2)CCS1 (stereo unspecified) | 0.117
26 | CN1CCN(C(=O)Nc2cccc3ccccc23)CC1 | 3.3 (active)
27 | Cc1ccc(C2CC(c3cccs3)n3nc(N)nc3N2)cc1 (stereo unspecified) | 0.263
28 | Cn1ccnc1SCC(=O)Nc1ccc(Oc2ccccc2)cc1 | 2.29
29 | Cc1ccc(S(=O)(=O)N2CCN(C(=O)CN3C(=O)NC4(CCOc5ccccc54)C3=O)CC2)cc1 (stereo unspecified) | 0.106
30 | COc1ccc(-c2csc(Nc3ccc(S(N)(=O)=O)cc3)n2)cc1 | -0.213
31 | Cc1cc(C)c2c(N=NN3CCCCC3)[nH]nc2n1 | -0.0999
32 | CN(C)c1ccc(P(=O)(Nc2ccc([N+](=O)[O-])cc2)N2CCOCC2)c(NC(=O)c2cccs2)c1 (stereo unspecified) | -0.185
33 | Cc1ccc(NC(=O)CC(O)(C(F)(F)F)C(F)(F)F)cc1 | -0.185
34 | O=C(/C=C/c1cccs1)Nc1ccc(Br)cn1 | -0.222
35 | O=C(O)Cc1c(O)ccc2ccccc12 | -0.0548
36 | O=C(O)c1cc2c(ccc3ccccc32)[nH]1 | -0.467
37 | CC(C)CC(=O)CN1C(=O)C2(OCCO2)c2ccccc21 | 6.5 (active)
38 | CC(C)Cn1c(N)c(C(=O)CSc2nnnn2C)c(=O)n(C)c1=O | -0.302

Row | SMILES | z-score
39 | CC(CNCC1CCCO1)COc1cccc2ccccc12 (stereo unspecified) | 0.285
40 | O=C(N[C@@H](Cc1ccccc1)c1nc2ccccc2[nH]1)c1cc([N+](=O)[O-])ccc1Cl | -0.361
41 | O=C(CSc1cn(Cc2ccccc2)c2ccccc12)Nc1nccs1 | -0.121
42 | COc1cccc(-c2ccc(=O)n(CC(=O)Nc3cc4c(cc3NC(C)=O)OCCO4)n2)c1 | 2.05
43 | CC(C)(C)NC(=O)C1CCCN(S(=O)(=O)c2cccc3cccnc23)C1 (stereo unspecified) | -0.133
44 | O=C(O)c1ccc(NC(=S)NC2CCCCC2)cc1 | 0.13
45 | CCN(CC)CCn1c(SCC(=O)NCc2ccco2)nc2c(sc3ccccc32)c1=O | -0.759
46 | CC1(C)C2CC=C(/C=N/n3cnnc3)C1C2 (stereo unspecified) | 2
47 | CC1CCCCN1CCCNC(=O)c1ccc2c(=O)n(CCc3ccccc3)c(=O)[nH]c2c1 (stereo unspecified) | 2.93
48 | CCCOC(=O)c1ccc(NC(=O)c2ccoc2C)cc1 | 2.24
49 | CNC(=S)N/N=C/c1ccccc1Cl | 1.82
50 | C/C(=N\NC(=O)c1ccc(OC2CCCC2)cc1)c1ccc(C)s1 | 1.05
51 | Cc1cccc(NC(=O)Cc2cccs2)n1 | -0.58
52 | O=C(NC1CCCCC1)C12CC3CC(C1)CC(n1cncn1)(C3)C2 | -0.163
53 | COC(=O)c1ccc(C)c(NC(=O)Cc2coc3cc(OC)ccc23)c1 | 0.022
54 | Cc1ccc(OCCCCn2cnc3ccccc32)c(C)c1 | -0.0373
55 | Cc1cc(C(=O)N2CCN(c3ccccc3)CC2)no1 | 0.106
56 | CN1CCN(CCNC(=O)c2cc3c(=O)n(C)c4ccccc4c3n2C)CC1 | 0.327
